Rows were chosen to be rich in hits. Some 4.1% of all compounds tested hit in one or more screens of this group.
Jurkat NFkB inh = inhibitors of induced NF-kB luciferase reporter, primary screen, TCR NF-kB activation inhibitor project, cell-based, luminescence, uHTS | Jurkat, PMA/ionomycin-induced NF-kB luciferase reporter | inhibition, % at 4 µM | actives 0.53% (n = 330,000) | AID 435003, 2010; in the data active means inhibition above about 50%
aSyn 5UTR inh = MLPCN primary screen, SNCA 5' untranslated region; alpha-synuclein 5'UTR reporter, inhibitor activity; AID 1813, 2009; actives 0.82% (n = 300,000); inhibition, % (tested at 7.5 µM); in the data active means inhibition above about 60%;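 further: H4 neuroglioblastoma cells stably carrying SNCA 5'UTR luciferase fusion; 0% = DMSO wells and 100% = positive control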
KLF5 inhibitor = KLF5 expression inhibitors, primary screen, DLD-1 cells, luminescence | DLD-1 KLF5 promoter-luciferase reporter | inhibition, % at 5 µM | actives 0.23% (n = 290,000) | AID 1700, 2009;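 active means inhibition above a per-plate limit of that plate's mean compound inhibition plus 3 SD, cut at about 60% in these data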;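 further: 0% = DMSO wells and 100% = LY294002 at 200 µM; higher means less KLF5 promoter-driven luciferase light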
Mdm2-MdmX inh = inhibitors of human Mdm2-MdmX association, primary screen, cell-based, luminescence, split luciferase, SaOS-2, uHTS; Protein Mdm4 (Homo sapiens) + E3 ubiquitin-protein ligase Mdm2 (Homo sapiens), …; SaOS-2 split-luciferase Mdm2/MdmX complementation; inhibition, % at 8 µM; actives 3% (n = 330,000); AID 485346, 2010;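 active means inhibition of at least 50% at 8 µM in the primary screen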
697 NFkB inh = inhibitors of PMA/ionomycin-induced NF-kB reporter, 697 cells, primary screen, B-cell NF-kB inhibitor project, cell-based, luminescence, uHTS; inhibition, % at 4 µM; actives 0.33% (n = 330,000); AID 435022, 2010; 697 B-cell NF-kB luciferase reporter, 16 h; in the data active means inhibition above about 35%
Gli-Sufu block = Gli-Sufu pathway antagonists, primary screen, luciferase luminescence, Sufu-KO-LIGHT cells, uHTS; Sufu-KO-LIGHT fibroblasts, Gli luciferase reporter luminescence; inhibition, % at 5 µM; actives 0.74% (n = 340,000);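 active means inhibition above about 55%, limit read from the data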;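 further: 0% = DMSO-treated cells and 100% = wells with medium but no cells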
Gli antag conf = Gli-SUFU pathway antagonists, confirmation, single concentration, luciferase luminescence, Sufu-KO-LIGHT cells; AID 602428, 2012; inhibition, % at 5 µM; shares compounds with Gli-Sufu block; Gli luciferase reporter; actives 40% (n = 2,500);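 active means mean inhibition at 5 µM reaching about 45%, limit read from the data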;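 further: plate controls were DMSO-treated cells for no effect and wells lacking cells for full effect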
Gli cytotox = cytotoxicity in Sufu-KO-LIGHT cells, confirmation, cytotoxicity control for Gli-SUFU antagonist project, cell-based, ATP luminescence, single concentration; shares compounds with Gli-Sufu block; actives 32% (n = 2,500); cytotoxicity, % at 5 µM;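 active means mean cytotoxicity at 5 µM above about 25%, limit read from the data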;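 further: cells exposed to compound overnight for roughly 16 to 18 hours; plate controls were DMSO wells with cells for no effect and medium without cells for full effect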
Wnt3a cs = Wnt3a reporter signal inhibition, confirmation, counter-screen for Gli-SUFU antagonist project, Wnt-LIGHT cells, luminescence, single concentration; shares compounds with Gli-Sufu block; actives 20% (n = 2,500); Wnt3a-driven luciferase reporter; inhibition, % at 6.25 µM;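 active means mean inhibition above about 25%, limit read from the data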
Active calls of the source: *; nt = no result shown.

SMILES | Jurkat NFkB inh | aSyn 5UTR inh | KLF5 inhibitor | Mdm2-MdmX inh | 697 NFkB inh | Gli-Sufu block | Gli antag conf | Gli cytotox | Wnt3a cs
CCOC(=O)C1CCN(C(=O)c2cc3c(ccc4ccccc43)o2)CC1 | -32.4 | -115.2 | -175.5 | -68.6 | -160.3 | -91.5 | nt | nt | nt
O=C(CN(C(=O)c1csnn1)c1ccc(Cl)cc1)NCc1ccc2c(c1)OCO2 | -9.7 | -1.5 | -23.3 | -20.8 | -5.7 | 52.9 | 2.3 | 5.4 | -11.6
O=C(O)CSc1nnc(-c2ccc(Cl)cc2Cl)n1Cc1ccccc1 | 16.2 | 7.0 | -5.2 | -3.6 | 7.7 | -2.3 | nt | nt | nt
CN(C)c1ccc(NC(=O)COC(=O)c2ccc3c(c2)OCO3)cc1 | -0.3 | nt | nt | -1.6 | 6.5 | 30.1 | nt | nt | nt
COC(=O)/C(=N\Nc1ccc(Cl)cc1)Sc1nnc(-c2ccc(OC)cc2)n1C | -0.1 | 9.1 | -18.2 | 5.2 | 5.8 | 80.3* | 15.2 | 23.8 | -15.8
CCc1cccc2c(C(=O)COC(=O)c3nn(C)c(=O)c4ccccc34)c[nH]c12 | -7.1 | 2.3 | 2.5 | 15.8 | -12.2 | 99.3* | 30.2 | 6.0 | -85.5
CC(C)c1ccc(NC2CCCN(C(=O)C3=NN(C)C(=O)CC3)C2)cc1 (centres undefined) | -11.7 | 16.3 | -6.2 | 27.7 | 6.0 | 0.9 | nt | nt | nt
CN1CCCN(C(=O)C2CCC(C(=O)N3CCCN(C)CC3)CC2)CC1 (centres undefined) | -15.8 | 34.4 | 2.1 | 8.3 | -15.7 | 50.2 | 8.1 | -11.2 | 13.0
COc1ccc2c(c1)C(C)=CC(C)(C)N2S(=O)(=O)c1ccc(Br)cc1 | nt | -86.1 | 22.1 | nt | nt | 59.1* | 58.1* | 57.6* | 17.9
CCOC(=O)C1=C(C)N(c2ccccc2)C(=O)C1 | -5.5 | -32.4 | -17.4 | 1.8 | -10.7 | 76.1* | 23.9 | 10.8 | 5.7
O=C(CN1CCOCCOCCOCCOCC1)Nc1ccccc1 | -21.6 | -31.7 | -17.0 | -25.4 | 2.8 | 95.7* | 20.1 | 7.5 | -32.2
Cc1cc(C)n(-c2nnc(C)n2/N=C/c2ccco2)n1 | 4.7 | -0.5 | 9.3 | 20.4 | 11.6 | 52.6 | 4.8 | -0.5 | -0.4
CCC(=O)Nc1cc(-c2nn(C)c(=O)c3ccccc23)ccc1N1CCCCC1 | 18.2 | 25.1 | 4.0 | 48.8 | 31.0 | 15.9 | nt | nt | nt
CC(=O)Nc1c2c3c(cccc3n(C)c1=O)C(=O)c1ccccc1-2 | 5.9 | 8.2 | 3.3 | 16.0 | 13.1 | -11.7 | nt | nt | nt
CCOC(=O)C1CCN(c2cc3c(cc2NC(=O)c2cc(OC)ccc2Br)n(C)c(=O)n3C)CC1 | -7.1 | -18.6 | -23.7 | 3.8 | -10.7 | 50.6 | 17.1 | 16.4 | 1.6
Cc1nc(CCNC(=O)CC2C(=O)NCCN2Cc2ccccc2)nc2c1CCC2 (centres undefined) | 6.7 | 21.6 | -23.8 | 30.9 | 1.4 | -10.4 | nt | nt | nt
Cc1ccc(C(=O)NC(=S)/C=C2\N(C)c3ccccc3C2(C)C)cc1 | 41.4 | 1.3 | -17.1 | 18.6 | -3.8 | 77.4* | 26.8 | 11.9 | -9.9
COc1ccc(N2CCn3c2nc2c3c(=O)n(CCc3ccccc3)c(=O)n2C)c(OC)c1 | nt | -8.9 | -8.7 | nt | nt | nt | nt | nt | nt
CCCC(=O)Nc1cccc(S(=O)(=O)N(C)c2ccccc2)c1 | 0.9 | 16.8 | 7.1 | 20.3 | 1.1 | -0.2 | nt | nt | nt
O=C(c1ccc(F)cc1)C1CCN(C(=S)NCC2CCCO2)CC1 (centres undefined) | 9.4 | -8.3 | -23.9 | 26.6 | -7.8 | 62.6* | 13.0 | 9.9 | 9.8
CCC(=O)Nc1cccc(-n2nnnc2SCC(=O)N2CCCCC2)c1 | -15.4 | -49.1 | -31.4 | 7.8 | -1.2 | 59.4* | 7.4 | 14.8 | 1.4
CCOC(=O)c1c(C)[nH]c(C(=O)Cn2nnc(-c3ccc(Cl)cc3)n2)c1C | -18.4 | 33.3 | -4.4 | 31.9 | 9.3 | 56.4* | 12.1 | 13.3 | -11.0
Cc1nc(NC(=O)COC(=O)c2cccs2)c(Cl)cc1Cl | -2.4 | nt | nt | -5.9 | -40.7 | -8.3 | nt | nt | nt
CCN(c1ccccc1)S(=O)(=O)c1ccc(N2CCN(c3ccc(O)cc3)CC2)nc1 | -1.5 | nt | nt | 4.8 | -21.2 | 55.2* | 29.0 | 3.7 | -23.5
N#Cc1ccccc1OCc1cccc(S(=O)(=O)N2CCOCC2)c1 | 0.5 | nt | nt | -5.5 | 4.0 | -6.7 | nt | nt | nt
SMILES | Jurkat NFkB inh | aSyn 5UTR inh | KLF5 inhibitor | Mdm2-MdmX inh | 697 NFkB inh | Gli-Sufu block | Gli antag conf | Gli cytotox | Wnt3a cs
CN(C)S(=O)(=O)c1cccc(C(=O)Nc2ccccc2C(=O)NC2CC2)c1 | -1.2 | nt | nt | 16.8 | 25.5 | -0.7 | nt | nt | nt
CSC1=NC(C)(C)C=C(/C=C/c2ccc(Cl)cc2Cl)N1 | -22.2 | -52.5 | 4.3 | 31.4 | -9.2 | 9.5 | nt | nt | nt
Cn1c(SCC(=O)N2CCCC2=O)nc2ccccc21 | -4.9 | -7.7 | -34.3 | 14.3 | -1.4 | 3.1 | nt | nt | nt
COc1cnc(SCC(=O)O)[nH]c1=O | 0.2 | 19.7 | -29.9 | 16.8 | 3.7 | 61.8* | 13.8 | 6.6 | 12.3
Cc1cccc(NC(=O)C2CCCN(C(=O)Nc3ccccc3)C2)c1C (centres undefined) | -5.9 | 24.9 | -27.5 | -2.2 | 10.1 | 57.6* | 3.9 | 24.1 | -17.0
O=C(Nc1ccccc1)c1nnsc1S(=O)c1ccc(Cl)cc1 (centres undefined) | -46.0 | -103.5 | -28.7 | 49.7 | -80.4 | -0.4 | nt | nt | nt
COc1cccc(C(=O)NCCS(=O)(=O)N2CCN(C(=O)c3ccco3)CC2)c1 | 0.8 | -6.4 | nt | 16.4 | 15.9 | -22.1 | nt | nt | nt
Cn1c(=O)c2c(nc(NCCOc3ccc(C(C)(C)C)cc3)n2C)n(C)c1=O | 35.2 | 8.4 | -8.9 | -11.7 | -28.3 | 64.4* | 47.4* | 8.5 | 6.7
O=C(c1ccc(F)cc1)N(c1ccccn1)C1CCCCC1 | 2.5 | 4.1 | -10.1 | -22.5 | 11.2 | -28.5 | nt | nt | nt
CCCCn1c(N)c(N(CC(C)C)C(=O)C2CCN(S(=O)(=O)c3ccc(C)cc3C)CC2)c(=O)[nH]c1=O | 9.4 | 11.8 | nt | 26.6 | 19.3 | -8.6 | nt | nt | nt
COc1ccc(CCNC(=O)C2CCCN(S(=O)(=O)N3CCCCCC3)C2)cc1OC (centres undefined) | -1.0 | 3.3 | -19.7 | 32.6 | 8.0 | 53.6 | 13.8 | 6.4 | 5.3
CC[N+]1(CC(O)COC2CC(C)CC(C)(C)C2)CCOCC1 (centres undefined) | 4.0 | 16.0 | -0.2 | 25.5 | -1.3 | 32.8 | nt | nt | nt

Bioassay records (PubChem)
